Data as given in PubChem BioAssay (NCATS).
Several values for one entry are separate records, joined by “and”; a condition that tells them apart may be missing. Identical values can stand only once. Records with an inconclusive call do not appear. Activity calls are given as the source filed them. Unless noted, the call rests on the fitted dose curve.

What was measured:
[1] = Cell Viability - BJ (AID 421); conditions: BJ fibroblast viability, qHTS;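 further: potency means the concentration at half of the fitted maximal effect; cells exposed to compound for 40 hours at 37 °C before readout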
How it was run: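 Cytotoxicity in human BJ foreskin fibroblasts is scored as loss of cellular ATP after a 40-hour exposure, measured by luciferase luminescence. Controls are DMSO and 100 uM tamoxifen.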

[2] = Cell Viability - NIH 3T3 (AID 541; active means well fitted curve in the direction sought with a large enough effect; an effect the other way counts as inactive or inconclusive;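 further: cells exposed to compound for 40 hours; nearly all actives have a fitted effect of over 25% in size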; further: potency means the concentration at half of the fitted maximal effect;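 on activity change, negative = cytotoxicity: plate controls were DMSO alone for no effect and tamoxifen positive control for full effect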); conditions: NIH 3T3 cell viability, qHTS; activity change, negative = cytotoxicity: at 92.2 µM (top of the series)
How it was run: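 Intracellular ATP (CellTiter-Glo luminescence, 20 min at room temperature) measured after 40 hr compound exposure at 37 °C of 1000 NIH 3T3 mouse fibroblasts/well in complete medium; AC50 derived by Hill-equation modelling of qHTS concentration-response curves.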

[3] = Cell Viability - SH-SY5Y (AID 544; active means well fitted curve in the direction sought with a large enough effect; an effect the other way counts as inactive or inconclusive;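 further: cells exposed to compound for 40 hours; nearly all actives have a fitted effect of over 55% in size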); conditions: SH-SY5Y neuroblastoma cell viability; viability change, negative = cytotoxic: at 92.2 µM (top of the series)
How it was run: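 Cytotoxicity measured via ATP-dependent luciferase luminescence (CellTiter-Glo) following 40 h, 37 °C exposure of 1500 SH-SY5Y cells per well. Concentration-response data were fitted with the standard Hill equation to give AC50.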

[4] = Cellular Toxicity (caspase-3) Jurkat (AID 655; active means well fitted curve in the direction sought with a large enough effect; an effect the other way counts as inactive or inconclusive;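 further: cells exposed to compound for 16 h at 37 °C before reading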); conditions: Jurkat caspase-3 activation, luminescence; caspase-3 activation: at 92.2 µM (top of the series), DMSO = 0%, tamoxifen = 100%
How it was run: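 5000 Jurkat cells/well; compound 16 hr, 37 °C; Caspase-Glo 3/7 added, 20 min RT; luminescence read. Norm: DMSO = 0%, tamoxifen 100 uM = 100%. AC50, Hill model.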

[5] = Cell Viability - LYMP2-005 (AID 967; active means well fitted curve in the direction sought with a large enough effect; an effect the other way counts as inactive or inconclusive;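 further: cells exposed to compound for 24 h at 37 °C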; further: potency means the concentration at half of the fitted maximal effect); conditions: LYMP2-005 lymphoblastoid cell viability; series mostly up to 92.2 µM
How it was run: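 Acute cytotoxicity is scored as a concentration-dependent drop in intracellular ATP in human lymphoblastoid LYMP2-005 cells after 24 h compound treatment. ATP is quantified by luciferase luminescence, and AC50 is derived by Hill-equation modelling.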

[6] = target: Estrogen receptor (Homo sapiens) (UniProt P03372); experiment: qHTS assay for small molecule antagonists of estrogen receptor alpha signaling (AID 588513; active means well fitted curve in the direction sought with a large enough effect in the signal ratio, with a control signal flat, not every such curve was filed as active; the % refers to the signal ratio; further: on the % scale 0 is the no-effect control and ±100 the full control effect); conditions: ER-alpha-UAS-bla HEK293, beta-lactamase ratio, antagonist mode; series mostly up to 76.9 µM
How it was run: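 Fluorescence from CCF4 substrate after 2 h at room temperature gave reporter activity; cells had been exposed to compound and 0.5nM 17-beta-estradiol for 18 h at 37 C. Hill-equation fitting yielded IC50 and maximal response.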

[7] = target: Estrogen receptor (Homo sapiens) (UniProt P03372); experiment: qHTS assay for small molecule agonists of estrogen receptor alpha signaling (AID 588514); conditions: ER-alpha-UAS-bla HEK293, beta-lactamase ratio, 18 h; series mostly up to 76.8 µM;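 further: 0% = vehicle only and 100% = reference agonist; nearly all actives have a fitted effect of over 70% in size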
How it was run: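 EC50 and efficacy came from Hill fits of beta-lactamase reporter signal (CCF4 dye, 2 h at room temperature) scaled between DMSO and 20 nM 17-beta-estradiol. Agonist mode: HEK293 ER-alpha-UAS-bla cells in charcoal/dextran-stripped serum medium, 18 h compound exposure at 37 C.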

[8] = target: Bile acid receptor (Homo sapiens) (UniProt Q96RI1); experiment: qHTS assay for small molecule antagonists of farnesoid X receptor signaling (AID 588526); conditions: HEK293T FXR-UAS-bla, beta-lactamase ratio, antagonist mode; series mostly up to 76.7 µM; further: on the % scale 0 is the no-effect control and ±100 the full control effect
How it was run: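 Concentration-response titrations were fitted to the Hill equation for half-maximal inhibition and maximal response, with data normalised to 50 uM chenodeoxycholic acid and DMSO control wells. Cells: FXR-UAS-bla HEK293T, dialyzed FBS.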

[9] = target: Glucocorticoid receptor (Homo sapiens) (UniProt P04150); experiment: qHTS assay for small molecule agonists of glucocorticoid receptor signaling (AID 588532; active means well fitted curve in the direction sought with a large enough effect in the signal ratio, with a control signal flat; the % refers to the signal ratio;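 further: 100% = dexamethasone at 0.1 µM and 0% = DMSO only wells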); conditions: HeLa MMTV-bla, beta-lactamase ratio, agonist, 18 h; stronger effect = higher value; percent of dexamethasone control, DMSO zero
How it was run: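 Stimulation of a glucocorticoid response element-driven beta-lactamase gene was measured in HeLa cells. Responses were scaled between DMSO basal and 0.1 uM dexamethasone, then fitted for half-maximal stimulation.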

[10] = qHTS assay for small molecule antagonists of peroxisome proliferator-activated receptor delta signaling (AID 588535; active means well fitted inhibition curve with a large enough effect in the signal ratio, with a control signal flat, not every such curve was filed as active; the % refers to the signal ratio;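 on max response: cells co-treated with a PPAR-delta agonist as stimulator during compound exposure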); conditions: HEK293T PPARd-UAS-bla, beta-lactamase FRET ratio, 18 h; 460 nm channel
How it was run: (§1)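 Inhibition of PPAR-delta response element-driven beta-lactamase expression is measured in HEK293T cells exposed to a compound titration series for 18 hrs at 37 C. Half-maximal inhibition comes from Hill equation fitting.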

[11] = target: Peroxisome proliferator-activated receptor delta (Homo sapiens) (UniProt Q03181); experiment: as above; conditions: HEK293T PPARd-UAS-bla, beta-lactamase FRET ratio, 18 h; series mostly up to 76.7 µM
How it was run: as §1

[12] = target: Peroxisome proliferator-activated receptor gamma (Homo sapiens) (UniProt P37231); experiment: qHTS assay for small molecule antagonists of peroxisome proliferator-activated receptor gamma signaling (AID 588537; active means well fitted inhibition curve with a large enough effect in the signal ratio, with a control signal flat, not every such curve was filed as active; the % refers to the signal ratio;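 further: reporter cells co-stimulated with 50 nM rosiglitazone agonist during compound treatment; % of control where 0% means no effect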); conditions: HEK293 PPARg-UAS-bla, beta-lactamase ratio, antagonist mode; series mostly up to 76.8 µM
How it was run: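 Compounds are tested as concentration series for inhibition of rosiglitazone-driven (50 nM) reporter expression in GeneBLAzer PPAR-gamma-UAS-bla HEK293 cells. After 16 h at 37 C, CCF4 substrate is added for 2 h at room temperature and blue/green fluorescence is measured.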

[13] = target: Retinoic acid receptor RXR-alpha (Homo sapiens) (UniProt P19793); experiment: qHTS assay for small molecule agonists of retinoid X receptor alpha signaling (AID 588544); conditions: HEK293T RXRa-UAS-bla, beta-lactamase reporter, 18 h; series mostly up to 76.7 µM;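 further: 0% = DMSO basal wells and 100% = reference agonist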
[14] = qHTS assay for small molecule activators of the nuclear factor-kappa B (NF-kB) signaling pathway (AID 651749; active means well fitted activation curve with a large enough effect in the signal ratio; the % refers to the signal ratio; further: % of control where 0% means no effect); conditions: NF-kB-bla ME-180 cells, beta-lactamase FRET ratio, 16 h; stronger effect = higher value
How it was run: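 Human ME-180 cervical cells with an NF-kB-bla construct; compounds added via 23 nL pin transfer, DMSO as vehicle; incubation 16 hr. Reporter activity measured by FRET disruption.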

[15] = qHTS assay for small molecule disruptors of the mitochondrial membrane potential - 1 hr assay (AID 651754); conditions: series mostly up to 92.2 µM; further: nearly all actives have a fitted effect of over 35% in size; further: potency means the concentration at half of the fitted maximal effect
How it was run: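 Mitochondrial potential in living HepG2 cells after 1 hr compound treatment at 37C was read with Mito-MPS dye added for a further 30 min. Red aggregate and green monomer fluorescence were measured; loss of potential leaves dye as cytoplasmic monomers.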

[16] = qHTS assay for small molecule disruptors of the mitochondrial membrane potential - 5 hr assay (AID 651755); conditions: JC-1-type ratio dye; series mostly up to 92.2 µM; further: on the % scale 0 is the no-effect control and ±100 the full control effect; nearly all actives have a fitted effect of over 40% in size
How it was run: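 Seed HepG2 overnight, add compound, incubate 5 hr at 37C and 5% CO2, stain 30 min with Mito-MPS, then measure monomer (490/535 nm) and aggregate (540/590 nm) fluorescence.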

[17] = target: Glucocorticoid receptor (Homo sapiens) (UniProt P04150); experiment: qHTS assay for small molecule antagonists of glucocorticoid receptor signaling (AID 588533; active means well fitted inhibition curve with a large enough effect in the signal ratio, with a control signal flat, not every such curve was filed as active; the % refers to the signal ratio;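 further: cells stimulated with 2 nM dexamethasone as agonist; on the % scale 0 is the no-effect control and ±100 the full control effect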); conditions: HeLa MMTV-bla, GRE beta-lactamase ratio, antagonist mode, 18 h; series mostly up to 76.8 µM
How it was run: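 Antagonist-mode qHTS: compound titrations added to GRE-bla HeLa cells, then dexamethasone 2 nM final; 18 h, 37 C. CCF4 FRET fluorescence normalized to dexamethasone and DMSO; IC50 from Hill fit.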

[18] = target: Peroxisome proliferator-activated receptor delta (Homo sapiens) (UniProt Q03181); experiment: qHTS assay for small molecule agonists of peroxisome proliferator-activated receptor delta signaling (AID 588534); conditions: HEK293T PPARdelta-UAS-bla, beta-lactamase ratio, 18 h; series mostly up to 76.7 µM;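 further: 0% = DMSO basal wells and 100% = positive control agonist at 10 µM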
How it was run: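 Agonist-mode beta-lactamase reporter readout (CCF4 dye, 2 h at RT) after 18 h at 37 °C exposure to a titration; Hill-equation fitting gave EC50 and maximal response.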

[19] = qHTS assay for small molecule agonists of the antioxidant response element (ARE) signaling pathway (AID 651741; active means well fitted activation curve with a large enough effect in the signal ratio; the % refers to the signal ratio; further: potency means the concentration at half of the fitted maximal effect; on activation: % of control where 0% means no effect); conditions: HepG2 ARE-bla reporter, beta-lactamase FRET ratio, 16 h; series mostly up to 96 µM
How it was run: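 Reporter: beta-lactamase under ARE, stably in HepG2. Exposure: 16 h, 37 C, compounds delivered in DMSO by pin tool after 5 h cell preincubation. Readout: FRET substrate fluorescence after 2 h at RT.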

[20] = qHTS assay for small molecule activators of the p53 signaling pathway (AID 651743; active means well fitted activation curve with a large enough effect in the signal ratio, not every such curve was filed as active; the % refers to the signal ratio; further: % of control where 0% means no effect); conditions: HCT-116 p53RE-bla, beta-lactamase FRET ratio, 16 h; activation: stronger effect = higher value
How it was run: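 Agonist-mode quantitative HTS in HCT-116 cells carrying a p53-response-element beta-lactamase reporter; 16 h compound treatment at 37 C, then FRET substrate loading for 2 h at room temperature and fluorescence read.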

Peroxisome proliferator-activated receptor delta (Homo sapiens), sequence (Q03181 whole entry, looked up): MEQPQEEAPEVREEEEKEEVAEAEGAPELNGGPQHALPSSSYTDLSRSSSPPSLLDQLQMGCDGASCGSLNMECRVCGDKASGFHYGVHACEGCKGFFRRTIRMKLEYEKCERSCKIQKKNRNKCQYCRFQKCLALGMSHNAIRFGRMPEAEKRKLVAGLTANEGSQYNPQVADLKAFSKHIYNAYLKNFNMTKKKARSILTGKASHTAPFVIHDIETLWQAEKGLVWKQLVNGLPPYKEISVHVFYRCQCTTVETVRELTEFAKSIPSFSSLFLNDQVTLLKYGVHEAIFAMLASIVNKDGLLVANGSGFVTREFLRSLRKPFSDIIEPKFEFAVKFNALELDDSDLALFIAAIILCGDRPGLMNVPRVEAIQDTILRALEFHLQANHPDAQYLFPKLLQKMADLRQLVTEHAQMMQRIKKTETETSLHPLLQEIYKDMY
Peroxisome proliferator-activated receptor gamma (Homo sapiens), sequence (P37231 whole entry, looked up): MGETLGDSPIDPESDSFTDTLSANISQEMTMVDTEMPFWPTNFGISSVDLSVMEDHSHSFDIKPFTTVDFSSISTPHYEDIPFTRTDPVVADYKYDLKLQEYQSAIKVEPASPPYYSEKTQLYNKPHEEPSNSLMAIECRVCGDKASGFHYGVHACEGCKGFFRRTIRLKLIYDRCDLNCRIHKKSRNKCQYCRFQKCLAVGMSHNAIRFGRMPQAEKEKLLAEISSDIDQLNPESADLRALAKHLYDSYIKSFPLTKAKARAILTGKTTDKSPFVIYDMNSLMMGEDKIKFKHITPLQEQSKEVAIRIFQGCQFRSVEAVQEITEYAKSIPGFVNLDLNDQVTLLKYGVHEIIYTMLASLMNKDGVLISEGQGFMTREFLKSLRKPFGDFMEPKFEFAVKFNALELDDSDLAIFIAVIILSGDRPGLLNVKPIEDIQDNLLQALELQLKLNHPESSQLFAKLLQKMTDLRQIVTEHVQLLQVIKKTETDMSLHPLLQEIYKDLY
Glucocorticoid receptor (Homo sapiens), sequence (P04150 whole entry, looked up): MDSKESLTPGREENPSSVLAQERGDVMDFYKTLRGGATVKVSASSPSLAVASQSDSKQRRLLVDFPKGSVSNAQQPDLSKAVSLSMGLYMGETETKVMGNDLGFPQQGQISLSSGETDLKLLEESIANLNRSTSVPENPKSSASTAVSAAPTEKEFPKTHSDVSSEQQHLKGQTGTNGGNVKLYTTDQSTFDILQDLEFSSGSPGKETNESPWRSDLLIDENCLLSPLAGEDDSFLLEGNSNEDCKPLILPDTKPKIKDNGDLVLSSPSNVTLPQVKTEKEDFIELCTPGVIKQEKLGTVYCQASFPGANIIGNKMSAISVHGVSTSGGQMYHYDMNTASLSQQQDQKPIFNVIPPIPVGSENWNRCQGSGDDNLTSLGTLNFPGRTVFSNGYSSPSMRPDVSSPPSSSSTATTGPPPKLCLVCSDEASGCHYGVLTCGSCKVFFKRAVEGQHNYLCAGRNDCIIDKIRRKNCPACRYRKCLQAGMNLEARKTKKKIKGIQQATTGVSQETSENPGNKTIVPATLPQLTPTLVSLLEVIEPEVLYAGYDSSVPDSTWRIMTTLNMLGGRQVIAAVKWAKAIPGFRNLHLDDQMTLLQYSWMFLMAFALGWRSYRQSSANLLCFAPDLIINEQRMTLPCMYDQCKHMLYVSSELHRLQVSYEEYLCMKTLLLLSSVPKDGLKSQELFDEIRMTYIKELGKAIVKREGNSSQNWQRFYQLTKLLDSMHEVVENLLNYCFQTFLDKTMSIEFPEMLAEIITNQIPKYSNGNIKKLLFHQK
Bile acid receptor (Homo sapiens), sequence (Q96RI1 whole entry, looked up): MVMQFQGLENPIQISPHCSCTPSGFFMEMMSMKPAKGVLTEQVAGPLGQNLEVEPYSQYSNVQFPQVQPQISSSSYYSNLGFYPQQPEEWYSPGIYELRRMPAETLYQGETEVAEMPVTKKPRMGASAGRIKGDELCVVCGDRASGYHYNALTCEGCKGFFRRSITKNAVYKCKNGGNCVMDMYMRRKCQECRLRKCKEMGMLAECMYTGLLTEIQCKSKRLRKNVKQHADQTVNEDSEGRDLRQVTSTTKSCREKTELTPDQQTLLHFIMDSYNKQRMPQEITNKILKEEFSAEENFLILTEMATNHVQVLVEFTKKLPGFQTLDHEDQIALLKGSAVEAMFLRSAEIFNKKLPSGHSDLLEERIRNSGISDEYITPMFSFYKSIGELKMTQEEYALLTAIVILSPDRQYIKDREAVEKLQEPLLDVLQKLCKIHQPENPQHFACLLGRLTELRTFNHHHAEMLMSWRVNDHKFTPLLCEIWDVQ
Estrogen receptor (Homo sapiens), sequence (P03372 whole entry, looked up): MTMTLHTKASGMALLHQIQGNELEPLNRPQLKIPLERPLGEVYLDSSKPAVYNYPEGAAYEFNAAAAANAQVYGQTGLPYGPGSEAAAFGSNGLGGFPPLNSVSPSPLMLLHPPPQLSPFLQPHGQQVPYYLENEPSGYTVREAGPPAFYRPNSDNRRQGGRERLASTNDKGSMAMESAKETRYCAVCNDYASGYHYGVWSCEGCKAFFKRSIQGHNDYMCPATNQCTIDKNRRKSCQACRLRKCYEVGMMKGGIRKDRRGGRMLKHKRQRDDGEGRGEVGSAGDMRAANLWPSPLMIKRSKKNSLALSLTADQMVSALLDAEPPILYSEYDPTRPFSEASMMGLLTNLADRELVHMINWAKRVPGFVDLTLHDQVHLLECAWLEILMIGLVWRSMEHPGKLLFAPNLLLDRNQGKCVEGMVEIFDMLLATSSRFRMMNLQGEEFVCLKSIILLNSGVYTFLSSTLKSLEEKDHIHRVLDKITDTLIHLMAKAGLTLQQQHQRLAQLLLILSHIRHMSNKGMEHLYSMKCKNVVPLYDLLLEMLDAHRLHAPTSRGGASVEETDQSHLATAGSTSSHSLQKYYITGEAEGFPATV
Retinoic acid receptor RXR-alpha (Homo sapiens), sequence (P19793 whole entry, looked up): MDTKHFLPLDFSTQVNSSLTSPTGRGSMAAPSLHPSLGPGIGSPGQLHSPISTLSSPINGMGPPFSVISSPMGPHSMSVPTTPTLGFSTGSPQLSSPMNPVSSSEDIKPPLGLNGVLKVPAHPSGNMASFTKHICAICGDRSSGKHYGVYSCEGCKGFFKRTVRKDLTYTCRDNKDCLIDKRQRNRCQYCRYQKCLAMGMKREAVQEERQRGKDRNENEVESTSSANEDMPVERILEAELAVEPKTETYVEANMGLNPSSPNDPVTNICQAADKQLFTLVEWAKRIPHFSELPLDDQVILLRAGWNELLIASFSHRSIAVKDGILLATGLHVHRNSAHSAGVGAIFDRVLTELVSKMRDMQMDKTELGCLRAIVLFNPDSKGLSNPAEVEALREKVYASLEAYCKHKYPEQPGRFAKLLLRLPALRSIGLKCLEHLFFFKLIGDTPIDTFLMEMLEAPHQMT

CCN(N=O)C(N)=O
inactive: Potency [1] > 92 µM | Potency [2] | Potency [3] | caspase-3 activation [4] 0.577% | Potency [5] | Potency [6] | Potency [7] | outcome [8] | activation [9] -3.98% | outcome [11] | Potency [12] | outcome [13] | activation [14] -1.14% | Potency [15] | Potency [16]
-10.7%: max response [10]

N#CCCCCC#N
inactive: Potency [1] > 92 µM | Potency [2] | Potency [3] | caspase-3 activation [4] -0.898% | Potency [5] | outcome [8] | activation [9] -2.66% | outcome [17] | outcome [18] | outcome [13] | Potency [19] | activation [20] -0.437% | Potency [15] | Potency [16]

c1ccc(Nc2ccc(Nc3ccccc3)cc2)cc1
91.4%: max response [10]
active: Potency [15] 42.2 µM
inactive: Potency [1] > 92 µM | caspase-3 activation [4] 8.77% | Potency [5] | outcome [18] | outcome [11] | outcome [13]

CN1CSC(=S)N(C)C1
inactive: Potency [1] > 92 µM | Potency [6] | activation [9] 6.16% | outcome [17] | outcome [18] | Potency [12] | activation [14] -0.197% and -1.34% | Potency [16]
active: Potency [2] 1.26 µM | viability change, negative = cytotoxic [3] -83% | Potency [5] 31.6 µM | Potency [19] 42.2 µM and 27.3 µM

CN(C)C(=O)Nc1ccc(Cl)cc1
inactive: Potency [1] > 92 µM | Potency [2] | Potency [3] | caspase-3 activation [4] -0.0397% | Potency [5] | outcome [8] | activation [9] 8.83% and -10.8% | outcome [17] | outcome [18] | outcome [11] | Potency [12] | Potency [19] | activation [14] 2.75% and -0.215% | Potency [15] | Potency [16]
-2.77% and 22.5%: max response [10]

C=CC#N
inactive: Potency [1] > 92 µM | Potency [3] | Potency [5] | activation [9] -6.69% | outcome [17] | Potency [12] | Potency [19] | activation [20] -2.66% | activation [14] -0.054% | Potency [15] | Potency [16]

CC(C)C#N
inactive: Potency [1] > 92 µM | Potency [2] | Potency [3] | caspase-3 activation [4] -1.09% | Potency [5] | activation [9] 1.53% | outcome [17] | outcome [18] | outcome [11] | Potency [12] | outcome [13] | activation [14] -0.872% | Potency [15] | Potency [16]
-11.5%: max response [10]

N#CC(Br)Br
-6.9%: max response [10]
active: Potency [19] 42.2 µM
inactive: Potency [1] > 92 µM | Potency [3] | Potency [5] | Potency [6] | activation [9] -5.99% | outcome [18] | outcome [11] | Potency [12] | outcome [13] | activation [14] -1.36% | Potency [15]
